# PubChem BioAssay (Tox21)
# Activity calls are given as the source filed them. Entries that show only a call come without a potency. Calls follow the shape of the full dose curve.
# Target: Estrogen receptor (Homo sapiens) (UniProt P03372)
# Assay: qHTS assay to identify small molecule agonists of the estrogen receptor alpha (ER-alpha) signaling pathway in the presence of an antagonist (AID 1259383); also: nearly all actives have a fitted effect of over 15% in size; as to activation: top concentration of the series differs between compounds
# Settings: VM7Luc4E2 cells, ERE-luciferase, +ICI-182,780, 22 h; series mostly up to 92.4 µM
# From the text: National Center for Advancing Translational Sciences [NCATS] NIH Chemical Genomics Center [NCGC] U.S. Environmental Protection Agency [EPA] National Institutes of Environmental Health Sciences [NIEHS] National Toxicology Program [NTP] Assay overview: Estrogen receptor (ER), a member of nuclear hormone receptor plays an important role in development, metabolic homeostasis and reproduction. Two subtypes of ER, ER-alpha and ER-beta, have similar expression patterns with some uniqueness in both types. Endocrine disrupting chemicals (EDCs) and their interactions with steroid hormone receptors like ER causes disruption of normal endocrine function. Therefore, it is important to understand the effect of environmental chemicals in ER signaling pathway. For identifying ER agonists, VM7Luc4E2 cell line has been used in the current assay. VM7Luc4E2 cell line (provided by Denison MS, University of California) endogenously expresses full-length ER-alpha and is stably transfected with a plasmid containing four estrogen responsive elements (ERE) upstream of a luciferase reporter gene. This current screening for measuring luciferase reporter gene activity using VM7Luc4E2 cells against Tox21 10K library collection is a confirmation study on agonist mode screening in presence of ER-antagonist (ICI-182,780) at 10.0nM final concentration.
# Assay Protocol Summary: VM7Luc4E2 cells were cultured in phenol red free assay medium containing 10% charcoal stripped FBS for 5 days prior to the assay. The cells were dispensed at 4,000 cells in 4uL of assay medium per well into white wall/solid-bottom 1536-well plates (Corning Life Sciences, Corning, NY) using a Multidrop Combi (Thermo Fisher Scientific Inc., Waltham, MA) dispenser. After the assay plates were incubated at 37C and 5% CO2 for 24hr, 1uL of 10.0nM (final concentration) ICI-182,780 or assay buffer was added using two separate tips of Flying Reagent Dispenser (FRD, Aurora Discovery, San Diego, CA). Then 23nL of compounds dissolved in DMSO at 15 concentrations and positive controls or DMSO only was transferred to the assay plates by a Pintool station (Wako, San Diego, CA). The assay plates were incubated at 37C and 5% CO2 for 22hr. For luciferase read, 4uL/well ONE-Glo reagent (Promega Corporation, Madison, WI) was added to each well using FRD and after 30min incubation at room temperature, luminescence signal was measured on ViewLux plate reader (PerkinElmer, Shelton, CT).
# Potency is read from the fitted curve at half-maximal effect.
# Estrogen receptor (Homo sapiens), sequence (P03372 whole entry, looked up): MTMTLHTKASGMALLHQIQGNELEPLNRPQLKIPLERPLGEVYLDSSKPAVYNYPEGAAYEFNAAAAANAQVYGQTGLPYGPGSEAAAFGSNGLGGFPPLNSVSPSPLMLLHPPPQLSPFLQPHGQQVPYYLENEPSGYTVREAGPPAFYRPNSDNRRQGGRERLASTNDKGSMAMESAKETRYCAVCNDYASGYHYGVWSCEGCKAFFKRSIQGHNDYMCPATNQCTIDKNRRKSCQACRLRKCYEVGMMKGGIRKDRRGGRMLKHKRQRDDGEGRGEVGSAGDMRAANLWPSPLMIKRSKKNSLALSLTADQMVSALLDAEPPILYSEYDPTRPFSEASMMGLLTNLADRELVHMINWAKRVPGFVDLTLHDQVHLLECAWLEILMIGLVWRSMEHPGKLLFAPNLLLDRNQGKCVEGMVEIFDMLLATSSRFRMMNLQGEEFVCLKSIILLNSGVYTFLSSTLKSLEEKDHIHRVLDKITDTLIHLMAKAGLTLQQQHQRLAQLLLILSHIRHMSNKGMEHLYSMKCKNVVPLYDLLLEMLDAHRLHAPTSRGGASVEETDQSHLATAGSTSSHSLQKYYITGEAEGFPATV
SMILES,Potency,activation
CC(=O)Oc1cc2c(s1)CCN(C(C(=O)C1CC1)c1ccccc1F)C2 (stereo not given),inactive,–
O=C(O)Cc1ccc2c(c1)C(=O)c1ccccc1CO2,inactive,–
CCCCCCCCCCCCOC(=O)c1ccc(O)cc1,inactive,–
CCCCC(CC)CN1CN(CC(CC)CCCC)CC(C)(N)C1 (stereo not given),inactive,–
CCOC(=O)Cn1cccc1-c1nc(-c2ccc(OC)cc2)c(-c2ccc(OC)cc2)s1,inactive,–
O=S(=O)(O)c1ccccc1/C=C/c1ccc(-c2ccc(/C=C/c3ccccc3S(=O)(=O)O)cc2)cc1,inactive,–
Cc1cc(C)c(/C=C2\C(=O)Nc3ccccc32)[nH]1,inactive,–
CCO[Si](OCC)(OCC)OCC,inactive,–
C=CC(=O)Nc1cc2c(Nc3ccc(F)c(Cl)c3)ncnc2cc1OCCCN1CCOCC1,inactive,–
CCCCOC(=O)CO,inactive,–
CN(C)Cc1ccccc1O,inactive,–
CC1=CCC(=C(C)C)CC1,inactive,–
CCN1C(=O)c2ccccc2C1Nc1ccc(OCCN2CCCCC2)cc1 (stereo not given),inactive,–
CCCCCC/C=C\CCCCCCCC(=O)O,inactive,–
CC(C(=O)O)c1ccc2c(c1)[nH]c1ccc(Cl)cc12 (stereo not given),inactive,–
O=C(O)c1cccc(C(F)(F)F)c1,inactive,–
O=[N+]([O-])c1cccc(C(F)(F)F)c1,inactive,–
COc1cc2nc(N3CCN(C(=O)c4ccco4)CC3)nc(N)c2cc1OC,–,0.868% [at 19 µM] (inactive)
CN1CCN(Cc2cc(-c3ccc4[nH]c(=O)oc4c3)co2)[C@@H](c2ccc(F)cc2)C1,inactive,–
C[C@H]1NCc2cc(-c3ccc4c(=O)c(C(=O)O)cn(C5CC5)c4c3OC(F)F)ccc21,–,-0.399% [at 19 µM] (inactive)

SMILES,Potency,activation
CC1(C)CCC[C@]2(C)[C@H]3CC(=O)O[C@]3(C)CC[C@@H]12,inactive,–
CC(C)(c1cc(Br)c(OCC(Br)CBr)c(Br)c1)c1cc(Br)c(OCC(Br)CBr)c(Br)c1 (stereo not given),inactive,–
O=S(=O)(O)c1ccc(Nc2nc(Nc3ccc(/C=C/c4ccc(Nc5nc(Nc6ccc(S(=O)(=O)O)cc6)nc(N(CCO)CCO)n5)cc4S(=O)(=O)O)c(S(=O)(=O)O)c3)nc(N(CCO)CCO)n2)cc1,inactive,–
CCCCC/C=C\C/C=C\CCCCCCCC(=O)O,inactive,–
Cc1c(C)c2c(c(C)c1O)CC[C@@](C)(CCC[C@H](C)CCC[C@H](C)CCCC(C)C)O2,inactive,–
CC(CO)Oc1ccccc1 (stereo not given),inactive,–
CCCCCC(C)OC(=O)COc1ccc(Cl)c2cccnc12 (stereo not given),inactive,–
O=C(Nc1ccc2c(O)c(N=Nc3ccc(N=Nc4ccc(S(=O)(=O)O)cc4)cc3)c(S(=O)(=O)O)cc2c1)c1ccccc1,inactive,–
O=C(/C=C/c1ccccc1)OC/C=C/c1ccccc1,inactive,–
CC(CCc1ccccc1)NCC(O)c1ccc(O)c(C(N)=O)c1 (stereo not given),inactive,–
COc1cc(/C=C/c2ccccc2)oc(=O)c1,inactive,–
CCN(CCN)c1cccc(C)c1,inactive,–
Clc1sc(Cl)c(Cl)c1Cl,inactive,–
CCCCCCCCCCOC(=O)c1ccccc1C(=O)OCCCCCCCC,inactive,–
C#Cc1ccc(-c2ccccc2F)cc1,inactive,–
[Cu+],inactive,–
Cc1cc(=O)oc2cc(O)cc(O)c12,inactive,–
Oc1cc(Cl)cc(Cl)c1Cl,inactive,–
C=CC(=O)OCCOC(=O)C=C,61.1 µM (active),–
CC(C)(C)CC(C)(C)c1ccc(Nc2ccc(C(C)(C)CC(C)(C)C)cc2)cc1,–,1.18% [at 8.39 µM] (inactive)
